From PubChem
Rows were chosen to be rich in hits. Some 8.1% of all compounds tested hit in one or more screens of this group.
PINK1 modulator – changes PINK1 expression; 410,000 tested, 0.2% active; Potency, µM (highest dose often 76.6 µM), inactives show at the top dose activation (PINK1 increase), most hits filed as activators; AID 624263; PINK1 immunofluorescence, high-content cytometry, 24 h; active means well fitted activation curve with a large enough effect; inconclusive means small, poorly fitted or top-dose-only effect; cell line not stated here; further: % of control where 0% means no effect; nearly all actives have a fitted effect of over 65% in size
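Measures PINK1 amount and localization on or inside mitochondria by immunofluorescence. Stable cells get compounds at 5 concentrations for 24 hours before fixation and staining; CCCP controls included.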
Sfp PPTase inh – Sfp phosphopantetheinyl transferase inhibition | Q9F4F7 | Biochemical Sfp PPTase activity, qHTS | Potency, µM, without a hit: largest response in the series, negative = inhibition, actives largely listed as inhibitors | 310,000 tested, 3.5% active;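 further: the enzyme is Sfp with the accession as filed and its product quenches rhodamine fluorescence; 0% = enzyme reaction without inhibitor and -100% = no enzyme wells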
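Fluorescence-quenching assay with 15 nM Sfp, 5 uM rhodamine-CoA and 12.5 uM BHQ-2-labelled ybbR peptide in pH 7.6 Hepes/MgCl2 buffer. Enzyme was pre-incubated with compound for 15 min at room temperature. Rate was taken from the 30-min fluorescence change (525/598 nm).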
Gal4-VP16 FLuc – counter-screen for ROR gamma inhibitors: Gal4-VP16 reporter; Drosophila S2 Gal4-VP16 UAS-luciferase, luminescence, 20 h; Potency, µM (series often up to 53.6 µM), inactives show at the top dose activity, negative = inhibition, usual class: inhibitors; 310,000 tested, 3.5% active;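 further: Gal4-VP16 expression switched on by copper sulfate through the metallothionein promoter; on the % scale 0 is the no-effect control and ±100 the full control effect; nearly all actives have a fitted effect of over 50% in size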
RORg inh – ROR gamma (mouse) transcription inhibition; P51450; Drosophila S2 Gal4-RORgamma UAS-luciferase reporter, 20 h; Potency, µM (doses to about 53.6 µM), for the others: at the top dose activity change, negative = inhibition, hits mostly inhibitors; 310,000 tested, 5.4% active; further: on the % scale 0 is the no-effect control and ±100 the full control effect; nearly all actives have a fitted effect of over 60% in size
Target sequence (P51450 whole entry, looked up, the tested form may be a part): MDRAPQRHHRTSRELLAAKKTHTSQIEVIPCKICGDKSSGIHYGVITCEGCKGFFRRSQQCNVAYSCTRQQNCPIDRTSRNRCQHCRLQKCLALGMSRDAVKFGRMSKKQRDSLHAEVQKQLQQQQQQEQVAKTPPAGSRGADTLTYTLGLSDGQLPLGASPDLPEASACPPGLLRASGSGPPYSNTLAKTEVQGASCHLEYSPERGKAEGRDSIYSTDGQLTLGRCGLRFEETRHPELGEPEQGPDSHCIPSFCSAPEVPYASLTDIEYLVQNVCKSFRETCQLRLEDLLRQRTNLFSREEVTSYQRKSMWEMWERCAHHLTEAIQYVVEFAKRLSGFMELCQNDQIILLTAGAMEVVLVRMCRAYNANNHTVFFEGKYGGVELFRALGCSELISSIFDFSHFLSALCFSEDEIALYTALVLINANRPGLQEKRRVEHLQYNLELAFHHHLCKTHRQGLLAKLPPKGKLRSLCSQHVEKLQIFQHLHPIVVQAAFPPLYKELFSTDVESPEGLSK
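Stable Schneider cell line, Gal4 DNA-binding domain fused to ROR gamma, UAS-luciferase. Cmpd 1 hr RT → CuSO4 700 uM final → 20 hr RT → luciferase reagent 10 min → luminescence.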
Epigenetic derep – derepresses silenced GFP reporter in murine cells; murine LDR cells, GFP reporter derepression, 30 h; Potency, µM (top dose mostly 53.9 µM), inactives show at the top dose GFP activation, hits mostly activators; 280,000 tested, 0.2% active; AID 1865; further: % of control where 0% means no effect; nearly all actives have a fitted effect of over 60% in size
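GFP-positive cell count by laser-scanning cytometry (objects 20–120 um) after 30 h, 37 C compound exposure of murine LDR cells; reporter is CMV-GFP integrated at a silenced locus, inducible by HDAC or DNMT inhibitors.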
ClpP mod – qHTS Assay for Activators of ClpP. Potency, µM (highest dose often 57.5 µM), for the others: at the top dose activity change, negative = active. 340,000 tested, 1.9% active. purified B. subtilis ClpP, FRET peptide cleavage, 20 min; active means well fitted falling curve with a large enough effect; inconclusive means small, poorly fitted or top-dose-only effect; inactive means no such curve, though single readings can be large or run the other way; further: the source files actives as falling curves though it sought activators and does not explain the sign; nearly all actives have a fitted effect of over 65% in size
Target sequence (P80244 whole entry, looked up): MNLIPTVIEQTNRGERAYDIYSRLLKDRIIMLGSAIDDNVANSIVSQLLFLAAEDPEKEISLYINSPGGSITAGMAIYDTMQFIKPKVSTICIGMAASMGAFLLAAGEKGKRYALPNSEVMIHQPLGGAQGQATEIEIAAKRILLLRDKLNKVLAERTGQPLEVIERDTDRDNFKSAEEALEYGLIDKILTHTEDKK
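FRET quenching reversal measured ClpP activation: 10 microg/mL B. subtilis ClpP at pH 8 with the FRET-FV decapeptide, read at 430 nm after 320 nm excitation. The 20-min minus 0-min signal was scaled between DMSO/no-enzyme wells and ADEP (5.8 microM final).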
Active calls of the source: *; ? = inconclusive; / = no result given; ! = not active in a repeat; [ ] = remark or other dose. Unless noted, the call rests on the fitted dose curve; in most records, active means well fitted curve in the direction sought with a large enough effect; inconclusive means small, poorly fitted or top-dose-only effect, or another doubt; inactive means no such curve, though single readings can be large; an effect the other way counts as inactive or inconclusive. Potency means the concentration at half of the fitted maximal effect.

SMILES	PINK1 modulator	Sfp PPTase inh	Gal4-VP16 FLuc	RORg inh	Epigenetic derep	ClpP mod
COc1ccc(C2=Nn3c(nnc3-c3ccccc3C)SC2)cc1	/	44.7µM*	3.4%	18.8%	/	/
O=C(NNC(=O)c1cnccn1)c1ccc(Cl)c(Cl)c1	2.6%	13.4%	10µM*	6.31µM*	/	0.6%
Cc1ccc(S(=O)(=O)NNC2=NS(=O)(=O)c3ccccc32)c(C)c1	1.3%	?	-28.1%	10µM*	0.0%	/
CC(=O)Nc1ccc(NC(=O)COc2ccc(Br)cc2C)cc1	5.4%	-5.6%	4.0%	7.2%	-4.0%	0.1%
COc1ccc(CNC(=O)c2cnn(-c3nccc(-c4ccco4)n3)c2C)cc1OC	0.9%	/	/	/	/	/
COc1ccccc1Nc1nc(NCCCN(C)C)nc(N)c1[N+](=O)[O-]	-0.1%	-27.1%	15.8µM*	?	1.8%	/
O=C(NNC(=O)c1ccc2ccccc2c1O)c1cccs1	2.6%	19.3%	?	15.8µM*	/	/
Cc1nnc(NC(=O)c2ccc3ccccc3c2)o1	-0.9%	-11.3%	0.316µM*	0.112µM*	13.4%	-15.3%
COC(=O)C(CCSC)NC(=O)c1c(C)oc2ncn(CC(C)C)c(=O)c12 (stereo not drawn)	3.4%	/	/	/	-1.3%	3.6%
CC1(C)C(=O)OC(C(=O)c2ccc(C(C)(C)C)cc2)C(C)(C)C1=O (stereo not drawn)	0.8%	9.7%	5.2%	32.9%	-0.6%	31.6µM*
O=C(O)c1ccccc1OC(=O)C12CC3CC(CC(C3)C1)C2	-0.2%	19.4%	2.4%	5.5%	0.0%	/
O=[N+]([O-])c1cccc(-c2cc(-c3cc(Br)ccc3O)[nH]n2)c1	?	?	11.2µM*	7.08µM*	/	/
Cn1ccc2cc(S(=O)(=O)N3CCN(C(=O)Nc4ccccc4F)CC3)ccc21	-0.9%	/	/	/	0.0%	-1.1%
CCOC(=O)/C(C#N)=C/c1c(Oc2cccc(C)c2)nc2c(C)cccn2c1=O	3.3%	89.1µM*	-12.4%	-11.8%	-0.1%	0.1%
S=C(Nc1ccc(Cl)c(Cl)c1)N1CCOCC1	0.1%	-8.3%	5.8%	-36.2%	0.6%	-11.7%
Cc1ccc2c(CC(=O)N(C)c3c(N)n(Cc4ccccc4)c(=O)[nH]c3=O)coc2c1	-2.1%	/	/	/	/	25.1µM*
CC(=O)NCc1nc2ccccc2n1Cc1ccccc1C	4.7%	23.6%	3.9%	-11.1%	0.0%	-1.5%
O=c1c(-c2ccccc2)nc2cnc(N3CCNCC3)nc2n1Cc1ccc(F)cc1	8.1%	-10.9%	-21.6%	-13.3%	/	/
Cc1cc(NN)nc(NS(=O)(=O)c2ccc(Cl)cc2)n1	3.4%	-19.2%	-22.9%	-8.9%	-0.5%	0.2%
CC(c1ccccc1)N1C(=O)/C(=C/c2ccncc2)SC1=S (stereo not drawn)	-1.5%	-29.8%	15.8µM*	?	4.9%	-1.4%
Cc1nnc(NC(=O)CSc2ccc3nnc(-c4ccccn4)n3n2)s1	1.5%	-2.1%	7.4%	-2.4%	-0.5%	-28.6%
Cc1cccc(NCc2nnc3n2CCCCC3)c1C	-3.9%	/	/	/	-1.6%	-2.1%
COCCNc1c2c(c(C#N)c3nc4ccccc4n13)CCCC2	-0.8%	-14.1%	-9.2%	-9.3%	3.2%	-0.7%
Cc1cc(=O)[nH]c(N/N=C2/CCCC/C2=C\c2ccccc2)n1	-0.5%	2.3%	17.8µM*	6.31µM*	3.6%	-2.6%
COc1ccc(C(c2nnnn2CS(=O)(=O)c2ccc(C)cc2)N2CCN(c3ncccn3)CC2)cc1 (stereo not drawn)	0.6%	11.3%	-1.0%	0.8%	-2.0%	31.6µM*
SMILES	PINK1 modulator	Sfp PPTase inh	Gal4-VP16 FLuc	RORg inh	Epigenetic derep	ClpP mod
CC(C)(C)c1ccccc1NC(=S)NCc1ccccc1	-1.5%	-12.5%	?	5.8%	0.3%	3.5%
C=CCN1C(=O)/C(=C/C(=O)OC)S/C1=N\NC(=O)c1ccccc1	3.0%	-16.6%	17.8µM*	7.94µM*	?	-0.2%
COc1ccc(C2Nc3ccccc3C(=O)N2Cc2ccco2)cc1COc1ccc(NC(C)=O)cc1 (stereo not drawn)	0.0%	?	-2.3%[0.365 µM]	37.3%	-1.1%	31.6µM*!
Cc1cc2ccccn2c1C(=O)c1ccc(Cl)cc1	?	?	15.8µM*	?	-0.9%	0.5%
O=C(CCCN1C(=O)/C(=C/c2ccccc2Cl)SC1=S)N1CCCC1	-0.3%	?	-2.0%	8.91µM*	/	2.8%
Cc1ccc(C(=O)Nc2nnc(C3CCCCC3)s2)o1	-0.7%[38.3 µM]	3.4%	-15.7%	-12.8%	-1.0%	-1.2%
O=C(CSc1nc2ccccc2s1)NNC(=S)Nc1ccc(Cl)cc1	-1.7%	12.7%	8.91µM*	5.01µM*	-1.1%	0.1%
Cc1ccc(C(=O)Oc2ccc(C(=O)COC(=O)C3CC(=O)N(Cc4ccco4)C3)cc2)cc1 (stereo not drawn)	1.1%	?	-0.5%	21.2%	0.2%	-2.5%
Clc1ccc(C[n+]2cc(-c3ccccc3)n3c2CCC3)cc1Cl	-0.4%	6.3%	-7.7%	18.4%	-1.1%	-1.9%
COc1ccc(-c2n[nH]c(=S)n2/N=C/C=C/c2ccccc2OC)cc1	3.5%	-10.0%	?	7.08µM*	0.0%	-2.6%
Cc1ccsc1CN(Cc1ccco1)c1cnc(S(C)(=O)=O)nc1C(=O)Nc1ccc(Cl)cc1	-1.6%	/	/	/	-0.8%	-4.8%
O=C(CSc1cn[nH]n1)Nc1cccc(C(=O)O)c1	0.9%	35.5µM*	-8.7%	-5.5%	/	/
O=C1C=CC(=O)c2c(O)c(CO)c(CO)c(O)c21	9.9%	/	/	/	/	-13.8%
Nc1sc2c(c1C(=O)NC1CCS(=O)(=O)C1)CCC2 (stereo not drawn)	2.8%	17.8µM*	4.4%	2.6%	0.0%	-0.2%
CCOc1ccc(C2CC(c3c(O)n(C4CCCCC4)c(=O)[nH]c3=O)=Nc3ccccc3S2)cc1 (stereo not drawn)	0.0%	/	/	/	5.6%	-1.4%
O=C(CNC(=O)c1ccccc1Br)N/N=C/c1ccco1	4.7%	2.0%	8.0%	-4.5%	/	0.2%
COC(=O)c1sccc1S(=O)(=O)N1CCN(c2ccc(C)cc2C)CC1	0.8%	/	/	/	0.0%	-1.7%
COc1ccc(/C=N/Nc2cc(C)nc3ccc(OC)cc23)c(OC)c1	-2.0%	50.1µM*	10µM*	11.2µM*	/	-2.2%
COc1cccc(NC(=O)Cn2c(=O)n(-c3ccccc3)c(=O)c3c2c2cc(OC)ccc2n3C)c1	1.0%	/	/	/	-2.7%	4.4%
CCCc1cc(NCc2ccccn2)n2nc(C)c(-c3ccccc3)c2n1	18.9%	-9.3%	0.562µM*	0.0891µM*	?	/
O=C1C2C3C=CC(C3)C2C(=O)N1c1ccc(N2CCN(c3ccccn3)CC2)c([N+](=O)[O-])c1 (stereo not drawn)	0.2%	16.7%	3.98µM*	?	0.9%	-5.5%
